In the supplement of paper PMC13094657:
± gives the standard deviation of the averaged measurements.

The compounds below were run on MDA-MB-231 (assay: kynurenine production, fold change vs DMSO IFNg/TNF control; higher = more kynurenine produced (less inhibition)). Settings: pre-treatment time: 18 h then 24 h IFNg/TNF.
In short: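 MDA-MB-231 cells were seeded in 96-well plates at 7 × 10^4/well and, 24 h later, pre-treated for 18 h with each natural product in 0.1% DMSO. They were then stimulated for 24 h at 37°C with IFNγ (1 U/ml) and TNF (6.25 ng/ml). Supernatants were treated with trichloroacetic acid and p-dimethylaminobenzaldehyde and read at 492 nm against 0–100 μM standards. Kynurenine production is expressed as fold change over cytokine-stimulated vehicle wells on the same plate and, in the first screening round, averaged across duplicate plates.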

| Structure (SMILES) | kynurenine production |
| --- | --- |
| COC(=O)[C@@]1(C)CC[C@]2(C(=O)O)CC[C@]3(C)C(=CC[C@@H]4[C@@]5(C)C[C@H](O)[C@H](O)[C@@](C)(CO)[C@@H]5CC[C@]43C)[C@@H]2C1 [Phytolaccagenin] (compound dose: 10 uM) | 0.875 ± 0.095 |
| C[C@H]1[C@@H](O)O[C@@H]2O[C@@]3(C)CC[C@H]4[C@H](C)CC[C@@H]1[C@@]24OO3 [Dihydroartemisinin] (compound dose: 10 uM) | 0.688 ± 0.12 |
| C[C@@H]1CC[C@]2(C(=O)O[C@@H]3O[C@H](CO)[C@@H](O)[C@H](O)[C@H]3O)CC[C@]3(C)C(=CC[C@@H]4[C@@]5(C)CC[C@H](O[C@@H]6OC[C@H](O)[C@H](O)[C@H]6O)C(C)(C)[C@@H]5CC[C@]43C)[C@@H]2[C@]1(C)O [Ziyuglycoside I] (compound dose: 10 uM) | 0.804 ± 0.19 |
| C=C1C[C@@]23CC[C@H]4[C@@](C)(CCC[C@@]4(C)C(=O)O)[C@@H]2CC[C@]1(O[C@@H]1O[C@@H](CO)[C@@H](O)[C@H](O)[C@@H]1O[C@@H]1O[C@@H](CO)[C@@H](O)[C@H](O)[C@@H]1O)C3 [Steviolbioside] (compound dose: 10 uM) | 1.05 ± 0.44 |
| COC(=O)C1=CO[C@@H](O[C@@H]2O[C@H](CO)[C@@H](O)[C@H](O)[C@H]2O)[C@@H]2[C@H](C)O[C@@H](O)C[C@H]12 [Morroniside] (compound dose: 10 uM) | 1.22 ± 0.21 |
| C[C@@H]1O[C@@H](O[C@H]2[C@H](OC(=O)[C@]34CCC(C)(C)C[C@H]3C3=CC[C@@H]5[C@@]6(C)C[C@H](O)[C@H](O[C@@H]7O[C@H](CO)[C@@H](O)[C@H](O)[C@H]7O)C(CO)(CO)[C@@H]6CC[C@@]5(C)[C@]3(C)C[C@H]4O)OC[C@H](O)[C@@H]2O)[C@H](O)[C@H](O)[C@H]1O[C@@H]1OC[C@@H](O)[C@H](O)[C@H]1O [Deapioplatycodin D] (compound dose: 10 uM) | 0.643 ± 0.13 |
| C=C1C(=O)O[C@@H]2C[C@@]3(C)CCC[C@H](C)C3=C[C@H]12 [Alantolactone] (compound dose: 10 uM) | 0.0823 ± 0.017 |
| CC(C)=CCC[C@](C)(O[C@@H]1O[C@H](CO)[C@@H](O)[C@H](O)[C@H]1O)[C@H]1CC[C@]2(C)[C@@H]1[C@H](O)C[C@@H]1[C@@]3(C)CC[C@H](O[C@@H]4O[C@H](CO)[C@@H](O)[C@H](O)[C@H]4O)C(C)(C)[C@@H]3CC[C@]12C [Ginsenoside F2] (compound dose: 10 uM) | 0.818 ± 0.12 |
| C[C@@H]1[C@H]2[C@H](O[C@@H]3O[C@H](CO)[C@@H](O)[C@H](O)[C@H]3O)OC=C(C(=O)O)[C@H]2C[C@@H]1O [Loganic acid] (compound dose: 10 uM) | 1.01 ± 0.16 |
| CC1=CC[C@@](O)(C(C)C)CC1 [Terpinen-4-ol] (compound dose: 10 uM) | 0.984 ± 0.17 |
| C=C[C@@]1(C)CC(=O)[C@]2(O)[C@@]3(C)[C@@H](O)CCC(C)(C)[C@@H]3[C@H](O)[C@H](OC(C)=O)[C@@]2(C)O1 [Forskolin] (compound dose: 10 uM) | 1.37 ± 0.25 |
| C=C(C)C1CC=C(C)CC1 (stereo not drawn) [(s)-(-)-limonene] (compound dose: 10 uM) | 0.84 ± 0.099 |
| CC(C)=CCC[C@@H](C)CC=O [Citronellal] (compound dose: 10 uM) | 1.22 ± 0.043 |
